Test results published in PubChem BioAssay (Tox21).
Several values for one entry are separate records, joined by “and”; a condition that tells them apart may be missing. Equal entries are not always repeated. Inconclusive results are not listed. Where a call stands in place of a potency, no number is given. The source holds several records for some structures; these can differ, active in one and inactive in another. Activity calls are given as the source filed them. Unless noted, the call rests on the fitted dose curve; in most records, active means well fitted curve in the direction sought with a large enough effect in the repeat runs; inconclusive means weak or mixed curves; inactive means no such curve, though single readings can be large; an effect the other way counts as inactive or inconclusive.

What was measured:
[1] = qHTS assay to identify small molecule antagonists of the androgen receptor (AR) signaling pathway using the MDA cell line in the presence of 0.5 nM R1881 - cell viability counter screen (AID 1259242); further: nearly all actives have a fitted effect of over 45% in size
Procedure, shortened: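 MDA-kb2 cells (human breast carcinoma, stably carrying MMTV-luciferase reporter) were exposed to compounds with 0.5 nM R1881 (final) for 16 hr at 37C, 0% CO2; viability then read as live-cell protease fluorescence (CellTiter-Fluor, 30 min) in the same wells.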

[2] = target: Estrogen receptor (Homo sapiens) (UniProt P03372); test: qHTS assay to identify small molecule antagonists of the estrogen receptor alpha (ER-alpha) signaling pathway using the BG1 cell line in the presence of 0.1 nM 17-beta-estradiol (AID 1259244); further: nearly all actives have a fitted effect of over 50% in size; further: potency means the concentration at half of the fitted maximal effect
Sequence of Estrogen receptor (Homo sapiens) (P03372 whole entry, looked up): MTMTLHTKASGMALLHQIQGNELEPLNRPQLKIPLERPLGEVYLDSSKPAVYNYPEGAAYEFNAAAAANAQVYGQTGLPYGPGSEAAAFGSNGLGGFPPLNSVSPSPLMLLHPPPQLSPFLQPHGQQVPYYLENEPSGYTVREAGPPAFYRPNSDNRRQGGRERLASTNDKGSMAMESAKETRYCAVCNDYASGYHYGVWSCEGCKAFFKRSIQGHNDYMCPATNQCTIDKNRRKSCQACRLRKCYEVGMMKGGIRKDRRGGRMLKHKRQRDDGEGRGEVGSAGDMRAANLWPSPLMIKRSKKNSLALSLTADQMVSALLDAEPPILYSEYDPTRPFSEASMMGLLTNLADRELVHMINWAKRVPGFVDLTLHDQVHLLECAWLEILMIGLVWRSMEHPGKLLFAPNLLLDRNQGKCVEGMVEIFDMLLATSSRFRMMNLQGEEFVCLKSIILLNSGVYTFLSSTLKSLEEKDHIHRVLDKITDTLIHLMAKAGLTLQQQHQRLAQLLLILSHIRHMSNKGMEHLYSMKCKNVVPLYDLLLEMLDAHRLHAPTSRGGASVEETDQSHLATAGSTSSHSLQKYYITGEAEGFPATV
Procedure, shortened: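 VM7Luc4E2 cells (endogenous full-length ER-alpha, stable 4xERE-luciferase) were grown 5 days in phenol red-free medium with charcoal-stripped FBS, then exposed 22 h at 37C to compounds plus 0.1 nM (final) 17beta-estradiol; ONE-Glo luminescence read-out.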

[3] = qHTS assay to identify small molecule phospholipidosis (PLD) inducers (AID 1259344; active means well fitted curve in the direction sought with a large enough effect; an effect the other way counts as inactive or inconclusive)
Procedure, shortened: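 Fluorescent phospholipid staining (LipidTOX Red) measured by automated microscopy in fixed HepG2 cells after 24 h treatment; nuclei counterstained with Hoechst 33342; amiodarone as reference inducer.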

[4] = qHTS assay to identify small molecule HDAC inhibitors (AID 1259364); further: top concentration of the series differs between compounds; nearly all actives have a fitted effect of over 45% in size
Procedure, shortened: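 Wild-type HCT-116 cells were plated overnight, exposed to compounds for 2 h at 37 °C, then given HDAC-Glo class I/II luminogenic reagent for 30 min at room temperature before luminescence was read.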

[5] = qHTS assay to identify small molecule HDAC inhibitors - cell viability counter screen (AID 1259365); further: series mostly up to about 92 µM; nearly all actives have a fitted effect of over 50% in size
Procedure, shortened: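 Wild-type HCT-116 cells were seeded at 1,500 per well, incubated overnight at 37 C, then exposed to compounds in DMSO for 2hr. Viability was read by CellTiter-Glo luminescence after 30min at room temperature.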

[6] = qHTS assay to identify small molecule agonists of the sonic hedgehog signaling (Shh) pathway - cell viability counter screen (AID 1259366); further: nearly all actives have a fitted effect of over 50% in size
Procedure, shortened: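 NIH/3T3-derived 3T3 Gli1-Luc cells (stable Gli1-responsive firefly luciferase reporter) were seeded, rested 4 hr at 37 C/5% CO2, then exposed to compounds in DMSO for 24 hr; viability was read by CellTiter-Fluor fluorescence in the same wells.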

[7] = qHTS assay to identify small molecule antagonists of the sonic hedgehog signaling (Shh) pathway - cell viability counter screen (AID 1259367); further: nearly all actives have a fitted effect of over 55% in size; further: potency means the concentration at half of the fitted maximal effect
Procedure, shortened: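 Using CellTiter-Fluor, viability of Gli1-Luc reporter 3T3 cells is read by fluorescence in the wells used for the Shh luciferase assay. Treatment lasts 23 hr with conditioned medium, then reagent 1 hr at 37C.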

[8] = qHTS assay to identify small molecule agonists of the sonic hedgehog signaling (Shh) pathway (AID 1259368; calls by dose curve; further: series mostly up to about 92 µM; nearly all actives have a fitted effect of over 15% in size)
Procedure, shortened: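 NIH/3T3-derived 3T3Gli1-Luc cells carrying a stably integrated Gli1 response element–firefly luciferase reporter were plated, left 4 hr at 37 C, then given compounds in DMSO for 24 hr. Luminescence was read 30 min after adding luciferase reagent.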

[9] = qHTS assay to identify small molecule antagonists of the sonic hedgehog signaling (Shh) pathway (AID 1259369; calls by dose curve; further: nearly all actives have a fitted effect of over 45% in size; further: potency means the concentration at half of the fitted maximal effect)
Procedure, shortened: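 NIH/3T3-derived 3T3Gli1-Luc cells with stably integrated Gli1-Luc reporter were preincubated 4hr at 37 C, then given compounds in DMSO plus Shh conditioned medium and incubated 24hr. Firefly luciferase luminescence read after 30min reagent at room temperature.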

[10] = qHTS assay to identify small molecule agonists of the androgen receptor (AR) signaling pathway in the presence of an antagonist - cell viability counter screen (AID 1259379); further: series mostly up to about 92 µM; nearly all actives have a fitted effect of over 25% in size
Procedure, shortened: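 MDA-kb2 human breast carcinoma cells (stable MMTV-luciferase, AR/GR responsive) were seeded 3,000 cells/well, pre-incubated 5 hr at 37C without CO2, then given 3.0uM nilutamide and compounds at 15 concentrations for 16 hr. Viability was read by CellTiter-Fluor fluorescence.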

[11] = qHTS assay to identify small molecule agonists of the estrogen receptor beta (ER-beta) signaling pathway - cell viability counter screen (AID 1259380); further: nearly all actives have a fitted effect of over 30% in size; further: potency means the concentration at half of the fitted maximal effect
Procedure, shortened: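 ER-beta-UAS-bla HEK293T cells in medium with 2% charcoal-stripped FBS were preincubated 6 hr at 37C, dosed with compound in DMSO for 16 hr, then after the bla read, CellTiter-Glo was added for 30 min at room temperature; luminescence recorded.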

[12] = qHTS assay to identify small molecule antagonists of the estrogen receptor beta (ER-beta) signaling pathway - cell viability counter screen (AID 1259382); further: series mostly up to about 92 µM; nearly all actives have a fitted effect of over 55% in size
Procedure, shortened: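 ER-beta-UAS-bla HEK293T cells (2,000/well, 2% charcoal-stripped FBS) were pre-incubated 6 hr at 37C, then given compound plus 1nM final 17-beta-estradiol for 16 hr. Viability was read in the same wells by CellTiter-Glo luminescence after 30 min at room temperature.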

[13] = qHTS assay to identify small molecule agonists or antagonists of the thyroid stimulating hormone receptor (TSHR) signaling pathway - wild type cell line counter screen (AID 1259384; calls by dose curve)
Procedure, shortened: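 Counter screen in untransfected Hek293: compounds (15-point titration, triplicate) plus phosphodiesterase inhibitor Ro20-1724 added after 18 h plating; 30 min RT. Intracellular cAMP via competitive d2/cryptate immunoassay, 1 h incubation.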

[14] = target: Thyrotropin receptor (Homo sapiens) (UniProt P16473); test: qHTS assay to identify small molecule antagonists of the thyroid stimulating hormone receptor (TSHR) signaling pathway (AID 1259385; calls by dose curve; further: nearly all actives have a fitted effect of over 20% in size)
Sequence of Thyrotropin receptor (Homo sapiens) (P16473 whole entry, looked up): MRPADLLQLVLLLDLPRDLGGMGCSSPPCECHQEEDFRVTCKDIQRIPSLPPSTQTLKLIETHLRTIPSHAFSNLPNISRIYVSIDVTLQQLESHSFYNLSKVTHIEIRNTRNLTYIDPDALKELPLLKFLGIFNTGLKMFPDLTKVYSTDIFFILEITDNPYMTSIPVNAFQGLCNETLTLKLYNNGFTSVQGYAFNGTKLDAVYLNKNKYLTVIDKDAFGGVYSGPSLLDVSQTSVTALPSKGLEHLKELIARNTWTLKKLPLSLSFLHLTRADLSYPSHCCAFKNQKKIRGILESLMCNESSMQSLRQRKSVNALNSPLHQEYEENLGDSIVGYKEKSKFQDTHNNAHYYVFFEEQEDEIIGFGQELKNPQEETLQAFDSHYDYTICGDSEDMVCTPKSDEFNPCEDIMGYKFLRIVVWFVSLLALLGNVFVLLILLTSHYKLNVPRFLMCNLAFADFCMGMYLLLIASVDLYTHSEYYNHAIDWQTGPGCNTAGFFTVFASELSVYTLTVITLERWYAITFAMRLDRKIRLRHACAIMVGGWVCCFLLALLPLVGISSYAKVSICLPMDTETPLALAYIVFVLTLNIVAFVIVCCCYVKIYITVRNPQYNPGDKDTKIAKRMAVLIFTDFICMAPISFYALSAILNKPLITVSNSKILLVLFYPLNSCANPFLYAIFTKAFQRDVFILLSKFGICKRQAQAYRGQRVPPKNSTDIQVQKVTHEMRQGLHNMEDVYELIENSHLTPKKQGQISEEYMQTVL
Procedure, shortened: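 Antagonist mode: compound-treated TSHR-expressing HEK293 cells were stimulated with 1.5 ng/mL TSH (final) in presence of Ro20-1724 for 30 min at RT. HTRF cAMP detection after 1 h; each compound tested at 15 concentrations, triplicate.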

[15] = qHTS assay to identify small molecule agonists of the estrogen receptor alpha (ER-alpha) signaling pathway in the presence of an antagonist - cell viability counter screen (AID 1259386); further: series mostly up to about 92 µM; nearly all actives have a fitted effect of over 30% in size
Procedure, shortened: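 VM7Luc4E2 cells (endogenous full-length ER-alpha, 4×ERE-luciferase) were held 5 days in phenol red-free medium with 10% charcoal-stripped FBS, plated, then given 10.0nM ICI-182,780 and compounds at 15 concentrations for 22hr at 37C; viability read by CellTiter-Fluor fluorescence.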

[16] = target: Estrogen receptor beta (Homo sapiens) (UniProt Q92731); test: qHTS assay to identify small molecule agonists of the estrogen receptor beta (ER-beta) signaling pathway (AID 1259377; active means well fitted activation curve with a large enough effect in the signal ratio in the repeat runs, not every such curve was filed as active; the % refers to the signal ratio)
Sequence of Estrogen receptor beta (Homo sapiens) (Q92731 whole entry, looked up): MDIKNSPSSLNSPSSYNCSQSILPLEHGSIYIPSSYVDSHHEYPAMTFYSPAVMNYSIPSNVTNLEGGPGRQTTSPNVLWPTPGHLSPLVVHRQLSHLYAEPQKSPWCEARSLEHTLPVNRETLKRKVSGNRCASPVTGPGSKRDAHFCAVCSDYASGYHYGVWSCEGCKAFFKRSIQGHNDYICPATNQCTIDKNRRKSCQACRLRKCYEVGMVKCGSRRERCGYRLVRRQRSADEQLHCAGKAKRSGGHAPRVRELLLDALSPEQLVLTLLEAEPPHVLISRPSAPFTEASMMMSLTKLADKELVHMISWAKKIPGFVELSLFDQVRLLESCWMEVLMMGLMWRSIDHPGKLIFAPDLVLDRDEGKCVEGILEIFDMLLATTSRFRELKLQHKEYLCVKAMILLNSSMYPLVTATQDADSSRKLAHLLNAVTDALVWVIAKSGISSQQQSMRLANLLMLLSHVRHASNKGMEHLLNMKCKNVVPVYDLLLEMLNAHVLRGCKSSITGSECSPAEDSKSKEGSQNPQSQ
Procedure, shortened: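 ER-beta-UAS-bla HEK293T (GripTite) cells carrying a UAS-driven beta-lactamase reporter, in medium with 2% charcoal-stripped FBS, were exposed to compounds for 16 hr at 37C; LiveBLAzer B/G FRET substrate was then added and fluorescence read after 2 hours at room temperature.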

[17] = target: Estrogen receptor beta (Homo sapiens) (UniProt Q92731); test: qHTS assay to identify small molecule antagonists of the estrogen receptor beta (ER-beta) signaling pathway (AID 1259378; active means well fitted inhibition curve with a large enough effect in the signal ratio in the repeat runs, not every such curve was filed as active; the % refers to the signal ratio; further: potency means the concentration at half of the fitted maximal effect)
Procedure, shortened: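 Antagonist mode: compounds added to beta-lactamase reporter HEK293T ER-beta-UAS cells stimulated with E2 (1nM final), 16 hr at 37C. LiveBLAzer B/G FRET substrate, 2 hours room temperature, fluorescence read-out.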

[18] = target: Estrogen receptor (Homo sapiens) (UniProt P03372); test: qHTS assay to identify small molecule agonists of the estrogen receptor alpha (ER-alpha) signaling pathway in the presence of an antagonist (AID 1259383; calls by dose curve; further: top concentration of the series differs between compounds; nearly all actives have a fitted effect of over 15% in size)
Procedure, shortened: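 VM7Luc4E2 cells (endogenous full-length ER-alpha, 4×ERE-luciferase) were precultured 5 days in phenol red-free medium with 10% charcoal-stripped FBS, given 10.0nM ICI-182,780 (final), then treated with compounds at 15 concentrations for 22hr at 37C; luminescence read with ONE-Glo.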

[19] = target: Androgen receptor (Homo sapiens) (UniProt P10275); test: qHTS assay to identify small molecule antagonists of the androgen receptor (AR) signaling pathway using the MDA cell line in the presence of 0.5 nM R1881 (AID 1259243); further: potency means the concentration at half of the fitted maximal effect; nearly all actives have a fitted effect of over 50% in size
Sequence of Androgen receptor (Homo sapiens) (P10275 whole entry, looked up): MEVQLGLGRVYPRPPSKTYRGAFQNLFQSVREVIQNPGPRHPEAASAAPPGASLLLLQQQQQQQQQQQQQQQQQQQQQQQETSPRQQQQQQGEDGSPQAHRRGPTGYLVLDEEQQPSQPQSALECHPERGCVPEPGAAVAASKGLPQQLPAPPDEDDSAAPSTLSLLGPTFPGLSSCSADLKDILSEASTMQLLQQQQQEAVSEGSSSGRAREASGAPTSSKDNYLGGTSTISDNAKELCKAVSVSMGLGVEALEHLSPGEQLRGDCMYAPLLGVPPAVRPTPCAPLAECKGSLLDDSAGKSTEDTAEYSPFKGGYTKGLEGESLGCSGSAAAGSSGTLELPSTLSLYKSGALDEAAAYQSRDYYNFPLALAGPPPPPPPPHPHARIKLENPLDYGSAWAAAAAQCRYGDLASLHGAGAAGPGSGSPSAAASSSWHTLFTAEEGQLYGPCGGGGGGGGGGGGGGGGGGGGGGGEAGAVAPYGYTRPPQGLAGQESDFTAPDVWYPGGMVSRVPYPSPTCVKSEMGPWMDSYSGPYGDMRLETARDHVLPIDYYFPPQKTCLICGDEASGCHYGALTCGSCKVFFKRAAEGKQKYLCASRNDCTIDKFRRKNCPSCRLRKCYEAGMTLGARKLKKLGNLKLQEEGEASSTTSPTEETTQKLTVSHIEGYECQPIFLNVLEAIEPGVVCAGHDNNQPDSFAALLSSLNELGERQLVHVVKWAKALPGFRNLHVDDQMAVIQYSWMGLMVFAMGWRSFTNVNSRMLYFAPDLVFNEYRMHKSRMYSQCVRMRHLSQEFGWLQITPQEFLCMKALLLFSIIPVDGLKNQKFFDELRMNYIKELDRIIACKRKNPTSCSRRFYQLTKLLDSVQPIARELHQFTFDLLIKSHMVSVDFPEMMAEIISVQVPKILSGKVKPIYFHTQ
Procedure, shortened: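 MDA-kb2 human breast carcinoma cells carrying an MMTV-luciferase reporter (AR- and GR-responsive) were plated, rested 5 hr at 37C, dosed with compounds, then stimulated with 0.5 nM R1881 (final) for 16 hr; luminescence was read after ONE-Glo.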

[20] = target: Androgen receptor (Homo sapiens) (UniProt P10275); test: qHTS assay to identify small molecule agonists of the androgen receptor (AR) signaling pathway in the presence of an antagonist (AID 1259381; calls by dose curve; further: nearly all actives have a fitted effect of over 15% in size)
Procedure, shortened: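 MDA-kb2 human breast carcinoma cells carrying an MMTV-luciferase reporter (AR- and GR-responsive) were treated with compounds at 15 concentrations plus 3.0uM final nilutamide for 16hr at 37C without CO2; luminescence was read after ONE-Glo addition.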

Compound | Potency [1] | Potency [2] | Potency [3] | Potency [4] | outcome [5] | Potency [6] | Potency [7] | Potency [8] | Potency [9] | Potency [10] | Potency [11] | Potency [12] | Potency [13] | Potency [14] | Potency [15] | Potency [16] | Potency [17] | Potency [18] | Potency [19] | Potency [20]
NCCN | inactive | inactive | inactive | inactive | inactive | inactive | inactive | inactive | inactive | inactive | inactive | inactive | inactive | inactive | inactive |  |  |  |  | 
CN(C)/N=N/c1nc[nH]c1C(N)=O | inactive | inactive | inactive | inactive | inactive | inactive | inactive | inactive | inactive | inactive | inactive | inactive | inactive | inactive | inactive | inactive | inactive | inactive |  | 
O=C(O)COCCN1CCN(C(c2ccccc2)c2ccc(Cl)cc2)CC1 (stereo not drawn) | inactive | inactive | inactive |  | inactive | inactive | inactive | inactive | inactive | inactive | inactive | inactive | inactive | inactive | inactive | inactive | inactive |  |  | 
Cc1ccc(S(=O)(=O)O)cc1C | inactive | inactive | inactive |  | inactive | inactive |  | inactive | inactive | inactive | inactive | inactive | inactive | inactive | inactive |  |  | inactive |  | 
CCC(Cc1c(I)cc(I)c(N)c1I)C(=O)O (stereo not drawn) | inactive | inactive | inactive | inactive | inactive | inactive | inactive | inactive | inactive | inactive | 33.3 µM (active) | inactive | inactive | inactive | inactive |  |  |  |  | 
C/C=C/C(=O)N(CC)c1ccccc1C | inactive | inactive | inactive | inactive | inactive | inactive | inactive | inactive | inactive | inactive | inactive | inactive | inactive | inactive | inactive |  |  |  |  | 
OC[C@H]1O[C@@H]2O[C@H]3[C@H](O)[C@@H](O)[C@@H](O[C@H]4[C@H](O)[C@@H](O)[C@@H](O[C@H]5[C@H](O)[C@@H](O)[C@@H](O[C@H]6[C@H](O)[C@@H](O)[C@@H](O[C@H]7[C@H](O)[C@@H](O)[C@@H](O[C@H]1[C@H](O)[C@H]2O)O[C@@H]7CO)O[C@@H]6CO)O[C@@H]5CO)O[C@@H]4CO)O[C@@H]3CO | inactive | inactive | inactive | inactive | inactive | inactive | inactive and 25.7 µM (active) | inactive | inactive and 9.13 µM (active) | inactive | inactive | inactive | inactive | inactive | inactive | inactive | inactive | inactive |  | 
CC(=O)Oc1ccc(C(c2ccc(OC(C)=O)cc2)c2ccccn2)cc1 | inactive | 54.2 nM (active) and 944 nM (active) | inactive | inactive | inactive | inactive | inactive | inactive | inactive |  | inactive | inactive | inactive | inactive |  | inactive | 2.16 µM (active) and 3.76 µM (active) |  | 171 nM (active) and 1.19 µM (active) | inactive
